Screening results: PubChem, National Center for Advancing Translational Sciences (NCATS)
A selection: hits, their analogues and other compounds. The true share with any hit is near 3.3%.
LDHA block = blocks human lactate dehydrogenase A. activity change, % (values are at about 110 or 230 µM). P00338. purified LDHA, NADH/diaphorase-resazurin fluorescence; hits give low values. 0.15% of 480,000 active; in the data active = activity change below about -30%; inconclusive = mostly about -25% to -30%;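 note: plate controls were DMSO wells for no effect and wells without enzyme for full effect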
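LDH5 2 nM; NADH 0.06 mM, pyruvate 0.2 mM; 200 mM Tris pH 7.4, EDTA, Tween-20; 5 min RT. Detection: diaphorase 0.133 mg/mL + resazurin 37 µM, fluorescence ex540/em590 at 0 and 20 min; normalized to enzyme-free and DMSO wells.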
PI4K2A inh = blocks human PI4K2A kinase activity | purified PI4K2A, ADP-Glo luminescence, 1 h; hits give low values | activity change, negative = inhibition, % at 76.9 µM | 0.13% of 420,000 active | AID 1346378; in the data active = activity change below about -50%; inconclusive = mostly about -30% to -49%;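 note: -100% = wells without enzyme as full effect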
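PI4K2A activity was measured by ADP-Glo luminescence: enzyme (4 ug/mL stock) and phosphatidylinositol (1.2 mM stock) in Tris pH 7.5/MgCl2/EGTA/Triton X-100 buffer were reacted with ATP (300 microM stock) for one hour at ambient temperature.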
PI5P4K alpha inh = PI5P4K alpha (human) kinase inhibition; max response, %; 1.2% of 330,000 active; PI5P4Kalpha enzyme, ADP-Glo luminescence, 60 min; hits give low values; active = max response of -50% or lower; inconclusive = between -30% and -50%; inactive = -30% or higher; note: value at the top dose of about 77 µM; % is set by controls: 0 for no effect and ±100 for the full control effect
Target sequence (P48426 whole entry, looked up): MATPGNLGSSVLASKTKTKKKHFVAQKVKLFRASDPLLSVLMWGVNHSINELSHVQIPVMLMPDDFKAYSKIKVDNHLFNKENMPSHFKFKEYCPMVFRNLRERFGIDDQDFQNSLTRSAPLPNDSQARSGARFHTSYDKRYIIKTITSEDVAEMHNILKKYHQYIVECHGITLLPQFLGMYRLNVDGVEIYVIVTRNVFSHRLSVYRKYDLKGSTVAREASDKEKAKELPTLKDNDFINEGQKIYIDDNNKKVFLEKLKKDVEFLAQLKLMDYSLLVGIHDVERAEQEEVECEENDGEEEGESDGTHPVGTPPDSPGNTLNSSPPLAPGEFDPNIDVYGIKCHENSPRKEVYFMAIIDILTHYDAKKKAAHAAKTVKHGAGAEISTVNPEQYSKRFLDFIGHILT
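qHTS, 1536-well: enzyme/substrate mix, compound by pin tool, 5 microM ATP final; RT 60 min; ADP-Glo reagents 1 (45 min) then 2 (30 min); luminescence.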
D3 antag = D3 dopamine receptor (human) antagonism; 2.5% of 360,000 active; max response, negative = inhibition, %; D3R cells, DiscoveRx beta-arrestin luminescence, antagonist mode; hits give low values; P35462; in the data active = max response below about -50%; inconclusive = no clear call, values can overlap the other calls; note: % is set by controls: 0 for no effect and ±100 for the full control effect
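Cells plated overnight at 1500 cells/well, then exposed to library compounds with dopamine controls for 90 minutes at 37 degrees C. DiscoveRx reagent added for 30–60 minutes at room temperature; luminescence read, quantitative HTS format.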
DRD3 agonist = activates the human D3 dopamine receptor. P35462. max activation, %. D3R DiscoveRx beta-arrestin cells, luminescence, 90 min. 0.58% of 410,000 active; in the data active = max activation above about 30%; note: 0% is about no effect
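Agonist-mode cell screen: cells plated at 1500/well and incubated overnight at 37 °C, then exposed to library compounds for 90 min at 37 °C. Detection reagent was added for 30–60 min at room temperature, and luminescence was read.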
* = called active by the depositor; ? = inconclusive; nt = not tested or not shown.

SMILES	LDHA block	PI4K2A inh	PI5P4K alpha inh	D3 antag	DRD3 agonist
Cc1cccc(Cn2cc(/C=C/[N+](=O)[O-])c3ccccc32)c1	5	26	nt	-24	-2
O=C(O)c1cc(N2C(=O)C=CC2=O)cc(N2C(=O)C=CC2=O)c1	-3	-24	-78*	-11	4
CCOCc1c(C(=O)N2CCN(CCOc3ccc(Cl)cc3)CC2)oc2ccccc12	-7	3	11	-10	108*
O=C(NCCCN1CCN(c2ccccc2F)CC1)Nc1ccccc1[N+](=O)[O-]	0	1	-1	-89*	5
O=[N+]([O-])c1cc(Cl)cc(/C=N/Nc2nc3ccccc3s2)c1O	1	0	12	-60*	-18
Cc1ccc(C2=NS(=O)(=O)N(C)C(C(=O)Nc3ccn(Cc4ccccc4C)n3)=C2)cc1	-14	nt	nt	nt	nt
COc1cc(CN(C)C(=O)Cc2nc(-c3cccs3)oc2C)ccc1OC(F)F	1	nt	nt	nt	nt
CCCCNC(=O)C1CC(c2ccc(C(F)(F)F)cc2)=NO1 (stereo not given)	-2	-3	-2	9	20
COC(=O)c1ccccc1NC(=O)NCc1nc(-c2ccccc2)oc1C	-5	nt	nt	nt	nt
Cc1cc2oc(=O)cc(CN3CCN(C)CC3)c2cc1Cl	-9	nt	nt	nt	nt
Cc1cc(C)c2c(=O)[nH]c(SCc3ccc([N+](=O)[O-])cc3)nc2n1	0	-4	-12	-69*	-1
CCCCCCCCCCCCCCC(O)C[N+](C)(CCO)CCO (stereo not given)	1	0	-72*	0	-4
O=C(/C=C/c1ccc(F)cc1)c1cc2ccccc2oc1=O	0	nt	nt	nt	nt
CNC(=O)c1ccc(-c2nc(CN3CCN(C(=O)Nc4cccc(OC)c4)CC3)c(C)o2)cc1	9	nt	nt	nt	nt
Cc1cccc(OCCC(=O)Nc2ccc(S(=O)(=O)N3CCCC3)cc2)c1	-7	0	2	-6	-2
Cc1c(C)c2ccc(OCC(=O)NCCCO)cc2oc1=O	5	nt	nt	nt	nt
Cc1cc(C)c2nc(NC(=O)c3ccc(OCC4CCCO4)cc3)sc2c1 (stereo not given)	-7	-3	-2	9	1
COc1ccc2c(c1)C1(Nc3ccccc3-c3nc4ccccc4n31)C(=O)N2C (stereo not given)	-1	8	-6	?	6
COc1cc(/C=C2/C(=O)NN(c3ccc(C)c(Cl)c3)C2=O)cc([N+](=O)[O-])c1O	0	-4	-67*	-23	-9
NC(=O)c1c(N)[nH]c(C(=O)c2ccccc2)c1-c1ccccc1Br	9	2	-8	-52*	-6
O=S1(=O)N=C(N2CCN(Cc3ccccc3)CC2)c2ccccc21	-2	-4	3	-18	-4
CCc1ccc(S(=O)(=O)N2CCN(Cc3nc4cc(C(=O)N5CCCCC5)ccc4o3)CC2)cc1	0	nt	nt	nt	nt
CN(C)CCOc1cccc(C(=O)/C=C/c2ccc(C(=O)O)cc2)c1	6	nt	nt	nt	nt
CC(NC(=O)c1cn(C)nc1-c1ccc2c(c1)OCCCO2)C1CC1 (stereo not given)	9	nt	nt	nt	nt
Cn1cnc([N+](=O)[O-])c1S(=O)(=O)Nc1ccccc1	-14	-9	-1	-10	-19
SMILES	LDHA block	PI4K2A inh	PI5P4K alpha inh	D3 antag	DRD3 agonist
CN1CCN(C2=C(Cl)C(=O)N(c3ccc(Cl)cc3)C2=O)CC1	0	1	nt	-83*	5
CN(CCOCCOc1ccc(Cl)cc1Br)Cc1ccccc1	-2	-7	31	-64*	-18
CC[C@@H](C)[C@@H]1CN([C@@H](C)CN2CCC[C@H]2CN2C(N)=NC[C@@H]2Cc2ccccc2)C(=N)N1CCc1ccc(Cl)c(Cl)c1	-12	0	-13	-66*	-48
Nc1ccc(C(=O)OCc2nc3ccccc3s2)cc1	-1	-1	-4	-51*	-5
Cc1ccc(-c2nc3ccccc3o2)cc1NC(=S)NC(=O)/C=C/c1ccco1	-12	6	?	11	3
Fc1ccc(CN2CCCCCCC2)c(F)c1	-11	-1	-2	-53*	-2
O=C(c1cn(-c2ccccc2)nc1-c1cccs1)N1CCN(c2ccccc2)CC1	-3	0	nt	23	31*
COC(=O)C1(C)Cc2ccc(C)cc2C(=O)O1 (stereo not given)	5	nt	nt	nt	nt
CC(C)CNC(=O)C(C)SCc1coc(-c2ccc(Cl)cc2)n1 (stereo not given)	6	nt	nt	nt	nt
CC1SCCN1S(=O)(=O)c1ccc2ccccc2c1 (stereo not given)	4	1	1	-59*	0
CCO[C@@H]1OC(C(=O)N2CCN(Cc3ccc4c(c3)OCO4)CC2)=C[C@H](c2ccc(Br)cc2)[C@H]1CCCO	0	4	8	-98*	-37
CCc1nn(CC(=O)NCCCN2CCc3ccccc3C2)c(=O)c2cc3sccc3n12	1	4	4	-112*	-16
